# Values joined by “and” are separate entries in the source; they are usually repeats but may differ in a detail not shown here. Equal values may be shown once. Active and inactive are the calls of the source.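 Rule for the calls, unless noted: active = thallium flux through the channel raised or lowered by more than 3 SD from vehicle-only wells, actives on both sides; inactive = the rest.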
# Assays:
# [1] = liver-stage malaria parasite growth inhibition, primary screen, cell-based, HepG2, luciferase luminescence, HepG2 viability (AID 624349; in the data active = parasite load remaining mostly below about 12%, no sharp cut-off; inactive = mostly above about 10%;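 note: 100% = mean of DMSO negative control wells on the same plate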); settings: P. berghei liver stage in HepG2, luciferase luminescence, concentration not given here; parasite load remaining: stronger effect = lower value; viability: measured here: HepG2 viability without parasites
# [2] = Cy5 fluorescence interference with SSB-bound oligo, artefact control for HCV NS3 helicase inhibitor project, biochemical, NIH Clinical Collection, E. coli SSB (AID 743268; call rule not given here)
# [3] = system: Hepatitis C virus NS3 helicase; assay: HCV NS3 helicase inhibitors, primary screen, biochemical, fluorescence polarization, NIH Clinical Collection (AID 743270; call rule not given here); settings: NS3 helicase binding to Cy5-dT15 DNA, stronger effect = higher value, concentration not given here
# [4] = target: Single-stranded DNA-binding protein (Escherichia coli (strain K12)) (UniProt P0AGE0); assay: E. coli SSB displacement from DNA, counter-screen for HCV NS3 helicase inhibitor project, biochemical, fluorescence polarization, NIH Clinical Collection (AID 743271; in the data active = inhibition above about 28%); settings: stronger effect = higher value, concentration not given here
# [5] = fluorescence interference in NS3h assay format, artefact control for HCV NS3 helicase inhibitor project, biochemical, NIH Clinical Collection (AID 743272; call rule not given here;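 note: HCV NS3 helicase with a Cy5 labelled single stranded DNA probe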); settings: fluorescence interference counterscreen, stronger effect = lower value
# [6] = target: 6-phosphogluconate dehydrogenase, decarboxylating (Homo sapiens) (UniProt P52209); assay: 6PGD enzyme inhibitors, primary screen, biochemical, human, recombinant enzyme, NADPH absorbance (AID 1159550;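 active = at least 20% inhibition of 6-phosphogluconate dehydrogenase activity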); settings: recombinant 6PGD, NADPH absorbance 341 nm; at 10 µM; stronger effect = higher value
# 6-phosphogluconate dehydrogenase, decarboxylating (Homo sapiens), sequence (P52209 whole entry, looked up): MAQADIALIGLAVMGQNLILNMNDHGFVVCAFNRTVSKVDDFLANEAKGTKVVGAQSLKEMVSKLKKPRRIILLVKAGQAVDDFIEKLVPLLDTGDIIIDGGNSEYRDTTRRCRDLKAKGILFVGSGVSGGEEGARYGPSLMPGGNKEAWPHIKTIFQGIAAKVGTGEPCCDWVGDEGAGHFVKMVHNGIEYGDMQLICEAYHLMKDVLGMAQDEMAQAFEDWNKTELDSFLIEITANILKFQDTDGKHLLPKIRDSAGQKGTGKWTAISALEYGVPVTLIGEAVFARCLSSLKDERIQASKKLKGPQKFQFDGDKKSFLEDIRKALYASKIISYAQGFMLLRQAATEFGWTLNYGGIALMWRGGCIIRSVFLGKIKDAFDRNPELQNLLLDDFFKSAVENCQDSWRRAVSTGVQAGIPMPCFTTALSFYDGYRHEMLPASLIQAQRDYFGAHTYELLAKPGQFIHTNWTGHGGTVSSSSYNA
# [7] = survival rescue of mitochondrial mutant cells in low glucose, primary screen, MELAS cybrids, Rieske KO mouse fibroblasts, CellTiter-Glo (AID 1508586;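 active = mean z-score across replicates of 1.96 or higher in either the MELAS or the Rieske mutant cell line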;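 note: z relative to plate mean and SD of compound and empty wells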)
# [8] = target: NAD(+) hydrolase SARM1 (Homo sapiens) (UniProt Q6SZW1); assay: SARM1 TIR NADase inhibitors, cell lysate, NAD-Glo luminescence (AID 1508614;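 active = compound whose remaining NAD level is above about 45 nM, limit read from the data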;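 note: higher remaining NAD means stronger inhibition of SARM1 NADase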); settings: SAM-TIR HEK293T lysate NADase, at 1 µM, stronger effect = higher value
# NAD(+) hydrolase SARM1 (Homo sapiens), sequence (Q6SZW1 whole entry, looked up, the tested form may be a part): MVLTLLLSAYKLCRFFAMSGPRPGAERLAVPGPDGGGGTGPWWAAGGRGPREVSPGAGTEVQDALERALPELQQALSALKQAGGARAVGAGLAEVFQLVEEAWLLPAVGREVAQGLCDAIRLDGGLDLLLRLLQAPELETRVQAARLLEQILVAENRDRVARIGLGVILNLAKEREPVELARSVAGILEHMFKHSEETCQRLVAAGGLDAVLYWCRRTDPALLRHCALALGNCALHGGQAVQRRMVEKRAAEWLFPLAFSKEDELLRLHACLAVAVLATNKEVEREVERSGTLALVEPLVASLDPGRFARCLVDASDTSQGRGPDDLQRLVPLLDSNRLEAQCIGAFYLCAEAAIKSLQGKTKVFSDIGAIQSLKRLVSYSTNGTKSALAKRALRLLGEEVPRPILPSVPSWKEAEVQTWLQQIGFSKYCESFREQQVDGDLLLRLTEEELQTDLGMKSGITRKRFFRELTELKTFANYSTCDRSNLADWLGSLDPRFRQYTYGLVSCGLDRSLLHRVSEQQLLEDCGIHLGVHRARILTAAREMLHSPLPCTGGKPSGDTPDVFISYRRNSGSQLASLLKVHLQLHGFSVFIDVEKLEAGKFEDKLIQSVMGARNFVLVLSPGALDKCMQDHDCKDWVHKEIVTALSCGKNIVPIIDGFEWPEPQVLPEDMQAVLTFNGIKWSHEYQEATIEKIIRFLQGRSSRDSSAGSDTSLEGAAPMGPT
# [9] = target: Mitogen-activated protein kinase 7 (Homo sapiens) (UniProt Q13164); assay: ERK5 transactivation activators in reporter cells, primary screen, cell-based, HTS (AID 1508626;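 active = luciferase signal above three times the same-plate solvent-only control wells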;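 note: luciferase driven by Gal4-ERK5 fusion binding five Gal4 sites before minimal TATA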); settings: HeLa Gal4-ERK5 transactivation, 18 h, at 5 µM, stronger effect = higher value
# Mitogen-activated protein kinase 7 (Homo sapiens), sequence (Q13164 whole entry, looked up, the tested form may be a part): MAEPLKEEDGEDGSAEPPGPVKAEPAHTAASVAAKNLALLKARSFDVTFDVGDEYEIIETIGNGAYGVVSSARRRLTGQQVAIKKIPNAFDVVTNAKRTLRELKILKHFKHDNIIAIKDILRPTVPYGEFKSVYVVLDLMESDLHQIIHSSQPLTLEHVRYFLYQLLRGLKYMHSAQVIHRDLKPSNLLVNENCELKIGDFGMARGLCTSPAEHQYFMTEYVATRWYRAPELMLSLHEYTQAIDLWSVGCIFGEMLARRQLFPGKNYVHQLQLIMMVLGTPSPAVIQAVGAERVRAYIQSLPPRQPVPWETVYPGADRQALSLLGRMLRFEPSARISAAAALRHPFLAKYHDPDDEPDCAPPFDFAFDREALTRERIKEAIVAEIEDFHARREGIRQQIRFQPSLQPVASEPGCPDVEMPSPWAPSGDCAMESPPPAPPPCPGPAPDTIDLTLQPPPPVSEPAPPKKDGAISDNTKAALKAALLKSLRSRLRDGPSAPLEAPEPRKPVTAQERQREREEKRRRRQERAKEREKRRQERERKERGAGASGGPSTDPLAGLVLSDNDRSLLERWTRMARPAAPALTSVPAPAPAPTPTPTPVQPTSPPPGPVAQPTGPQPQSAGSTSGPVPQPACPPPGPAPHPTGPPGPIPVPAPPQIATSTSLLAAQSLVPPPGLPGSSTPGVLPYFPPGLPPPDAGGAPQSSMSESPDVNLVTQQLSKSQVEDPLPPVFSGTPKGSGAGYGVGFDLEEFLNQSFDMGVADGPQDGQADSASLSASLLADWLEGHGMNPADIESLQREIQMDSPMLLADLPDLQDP
# F380Y = assay: modulators of BK channel variants, profiling panel, selectivity assay, cell-based, U2OS BacMam, thallium flux, beta subunits (AID 1259406); settings: at 30 µM;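 note: initial slope of Thallos dye fluorescence rise after thallium is added; log ratio against the mean of 0.3% DMSO vehicle wells on the same plate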
# F380Y/beta2Delta = assay: as above; settings: at 30 µM
# [10] = target: Calcium-activated potassium channel subunit alpha-1 (Homo sapiens) + Leucine-rich repeat-containing protein 26 (Homo sapiens) (UniProt Q12791+Q2I0M4); assay: as above; settings: F380Y/Slo1WT/gamma1, at 30 µM
# Calcium-activated potassium channel subunit alpha-1 (Homo sapiens) + Leucine-rich repeat-containing protein 26 (Homo sapiens), sequence (Q2I0M4 whole entry, looked up, one chain of several): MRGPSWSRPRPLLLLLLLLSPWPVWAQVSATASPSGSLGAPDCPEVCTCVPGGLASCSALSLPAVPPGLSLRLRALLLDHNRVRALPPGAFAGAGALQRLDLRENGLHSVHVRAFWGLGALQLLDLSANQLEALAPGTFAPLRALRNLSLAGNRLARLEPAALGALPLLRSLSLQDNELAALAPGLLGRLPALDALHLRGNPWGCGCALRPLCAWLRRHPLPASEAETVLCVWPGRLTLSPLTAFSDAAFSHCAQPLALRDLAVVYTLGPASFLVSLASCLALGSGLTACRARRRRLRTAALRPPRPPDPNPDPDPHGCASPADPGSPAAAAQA
# R275C = assay: as above; settings: at 30 µM
# R275C/beta1 = assay: as above; settings: at 30 µM
# R275C/beta2Delta = assay: as above; settings: at 30 µM
# [11] = sensitizers of A549 cells to miR-34 induction, primary screen, imaging, A549 dox-inducible miR-34, nuclei and caspase counts (AID 1347080;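 active = compounds whose cell count with miR-34 switched on is under 0.7 times the count with it off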); settings: A549 miR-34 inducible, Hoechst nuclei count, 48 h
# [12] = viability rescue of complex I mutant cybrids, primary screen, cell-based, galactose medium, ATP luminescence (AID 1645843;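 active = z-score of at least 1.8 in each of two replicates, scored against plate mean and spread of sample wells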;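 note: positive z means more ATP and so rescue of galactose-driven cybrid death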); settings: complex I mutant cybrid cells, 72 h, stronger effect = higher value
# [13] = modulation of C. elegans fzo-1 (AID 1259413; call rule not given here;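 note: fzo-1 mutant C. elegans worms in liquid wells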); settings: C. elegans fzo-1 modulator screen, mean read-out; stronger effect = higher value
# [14] = differential killing of epithelial or mesenchymal cells, primary screen, imaging, PC-3E GFP, TEM4-18 mCherry, co-culture (AID 1345086;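 active = compounds killing one labelled cell type while sparing the other, by normalised counts and ratio limits, not self-fluorescent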;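 for all read-outs here: cells exposed to compound for 72 h before imaging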;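 for red/green cell ratio (normalised): normalised mesenchymal count divided by normalised epithelial count so high means epithelial killing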); settings: imaging cell counts, at 1 µM; for red/green cell ratio (normalised): actives lie on both sides, counts scaled to control wells, 1 = unselective
# [15] = MELAS cybrid survival, CellTiter-Glo 48 h, stronger effect = higher value
# [16] = Rieske KO mouse fibroblast survival, CellTiter-Glo 72 h
# [17] = stronger effect = lower value, cell number ratio, induced over uninduced
# [18] = measured here: relative caspase fold change +Dox/-Dox
# [19] = measured here: total cells with miR-34 induction, stronger effect = lower value
# [20] = measured here: total cells without miR-34 induction
# [21] = measured here: epithelial PC-3E GFP cell survival
# [22] = measured here: mesenchymal TEM4-18 mCherry cell survival
smiles,measurement,setting,value
CCCC1O[C@@H]2C[C@H]3[C@@H]4CCC5=CC(=O)C=C[C@]5(C)[C@H]4[C@@H](O)C[C@]3(C)[C@]2(C(=O)CO)O1 (some centres undefined),parasite load remaining,[1],14% (inactive) and 67.2% (inactive) and 78.7% (inactive)
same,viability,[1],116% and 115% and 75.3%
same,fluorescence ratio,[2],1.05 (inactive)
same,inhibition,[3],-1.36% (inactive)
same,inhibition,[4],1.05% (inactive)
same,fluorescence ratio,[5],0.99 (inactive)
same,inhibition,[6],-12.1% (inactive)
same,z-score,[7]; [15],-0.382 (inactive)
same,z-score,[7]; [16],-0.0716
same,remaining NAD,[8],10 nM (inactive)
same,luciferase signal,[9],96 AU (inactive)
same,log fold change Tl+ flux,F380Y,0.198 (active)
same,log fold change Tl+ flux,F380Y/beta2Delta,0.159 (active)
same,log fold change Tl+ flux,[10],0.0553 (inactive)
same,log fold change Tl+ flux,R275C,0.0776 (inactive)
same,log fold change Tl+ flux,R275C/beta1,0.133 (active)
same,log fold change Tl+ flux,R275C/beta2Delta,0.115 (active)
C[C@H](CCC(=O)O)[C@H]1CC[C@H]2[C@@H]3[C@@H](O)C[C@@H]4C[C@H](O)CC[C@]4(C)[C@H]3CC[C@]12C,parasite load remaining,[1],52.5% (inactive) and 128% (inactive)
same,viability,[1],109% and 101%
same,fluorescence ratio,[2],0.99 (inactive)
same,inhibition,[3],-1.36% (inactive)
same,inhibition,[4],1.81% (inactive)
same,fluorescence ratio,[5],0.97 (inactive)
same,inhibition,[6],-17.2% (inactive)
same,fold change,[11]; [17],1 (inactive) and 0.854 (inactive)
same,fold change,[11]; [18],1.43 and 1.31
same,cell count,[11]; [19],10300 and 8440
same,cell count,[11]; [20],10300 and 9880
same,z-score,[7]; [15],-0.323 (inactive)
same,z-score,[7]; [16],-0.919
same,remaining NAD,[8],10 nM (inactive)
same,luciferase signal,[9],36 AU (inactive)
same,z-score,[12],-0.425 (inactive)
same,log fold change Tl+ flux,F380Y,0.0594 (inactive)
same,log fold change Tl+ flux,F380Y/beta2Delta,0.0428 (inactive)
same,log fold change Tl+ flux,[10],0.00339 (inactive)
same,log fold change Tl+ flux,R275C,0.0817 (inactive)
same,log fold change Tl+ flux,R275C/beta1,0.198 (active)
same,log fold change Tl+ flux,R275C/beta2Delta,0.142 (active)
OC[C@H]1O[C@@H](Oc2cc(O)cc(/C=C/c3ccc(O)cc3)c2)[C@H](O)[C@@H](O)[C@@H]1O,parasite load remaining,[1],100% (inactive)
same,viability,[1],78.3%
same,fluorescence ratio,[2],1 (inactive)
same,inhibition,[3],3.56% (inactive)
same,inhibition,[4],10.7% (inactive)
same,fluorescence ratio,[5],0.98 (inactive)
same,inhibition,[6],15% (inactive)
same,mean signal,[13],254 (inactive)
same,log fold change Tl+ flux,F380Y,0.0295 (inactive)
same,log fold change Tl+ flux,F380Y/beta2Delta,-0.0576 (inactive)
same,log fold change Tl+ flux,[10],-0.0684 (inactive)
same,log fold change Tl+ flux,R275C,-0.101 (inactive)
same,log fold change Tl+ flux,R275C/beta1,-0.0629 (inactive)
same,log fold change Tl+ flux,R275C/beta2Delta,-0.0169 (inactive)
Nc1ccn([C@@H]2O[C@H](CO)[C@@H](O)C2O)c(=O)n1 (some centres undefined),parasite load remaining,[1],112% (inactive) and 32.3% (inactive)
same,viability,[1],77.2% and 77%
same,fluorescence ratio,[2],1 (inactive)
same,inhibition,[3],-5.15% (inactive)
same,inhibition,[4],-0.87% (inactive)
same,fluorescence ratio,[5],0.87 (inactive)
same,inhibition,[6],-3.33% (inactive)
same,mean signal,[13],259 (inactive)
same,fold change,[11]; [17],1.11 (inactive)
same,fold change,[11]; [18],1.22
same,cell count,[11]; [19],3020
same,cell count,[11]; [20],2720
same,z-score,[7]; [15],0.809 and -1.64 (inactive)
same,z-score,[7]; [16],2.19 and 0.364
same,remaining NAD,[8],10 nM (inactive)
same,luciferase signal,[9],88 AU (inactive)
same,z-score,[12],-1.98 (inactive)
same,log fold change Tl+ flux,F380Y,-0.0332 (inactive)
same,log fold change Tl+ flux,F380Y/beta2Delta,0.0269 (inactive)
same,log fold change Tl+ flux,[10],0.0371 (inactive)
same,log fold change Tl+ flux,R275C,0.00256 (inactive)
same,log fold change Tl+ flux,R275C/beta1,-0.0266 (inactive)
same,log fold change Tl+ flux,R275C/beta2Delta,-0.0193 (inactive)
O=C(O)c1cc(=O)c(O)c2c(O)c(O)ccc2c1,inhibition,[6],31% (active)
same,red/green cell ratio (normalised),[14],0.86 (inactive)
same,normalised cell number,[14]; [21],1.29
same,normalised cell number,[14]; [22],1.11
CC(=O)OCC(=O)[C@@]1(O)CC[C@H]2[C@@H]3C[C@H](C)C4=CC(=O)C=C[C@]4(C)[C@H]3[C@@H](O)C[C@@]21C,parasite load remaining,[1],68.8% (inactive)
same,viability,[1],94.7%
same,fluorescence ratio,[2],0.98 (inactive)
same,inhibition,[3],-2.27% (inactive)
same,inhibition,[4],0.29% (inactive)
same,fluorescence ratio,[5],0.99 (inactive)
same,inhibition,[6],6.5% (inactive)
same,mean signal,[13],251 (inactive)
same,fold change,[11]; [17],0.982 (inactive)
same,fold change,[11]; [18],1.01
same,cell count,[11]; [19],8310
same,cell count,[11]; [20],8460
same,luciferase signal,[9],112 AU (inactive)
same,z-score,[12],-0.46 (inactive)
same,log fold change Tl+ flux,F380Y,0.0243 (inactive)
same,log fold change Tl+ flux,F380Y/beta2Delta,0.0726 (inactive)
same,log fold change Tl+ flux,[10],0.0089 (inactive)
same,log fold change Tl+ flux,R275C,0.0193 (inactive)
same,log fold change Tl+ flux,R275C/beta1,0.0544 (inactive)
same,log fold change Tl+ flux,R275C/beta2Delta,0.0284 (inactive)
CCN1CCN(C(=O)N[C@@H](C(=O)N[C@@H]2C(=O)N3[C@@H]2SC(C)(C)[C@@H]3C(=O)O)c2ccccc2)C(=O)C1=O,parasite load remaining,[1],50.1% (inactive) and 75.4% (inactive) and 36.6% (inactive)
same,viability,[1],89.8% and 93.5% and 71.5%
same,fluorescence ratio,[2],0.99 (inactive)
same,inhibition,[3],-3.18% (inactive)
same,inhibition,[4],-1.24% (inactive)
same,fluorescence ratio,[5],0.98 (inactive)
same,inhibition,[6],12.4% (inactive)
same,mean signal,[13],257 (inactive)
same,fold change,[11]; [17],0.928 (inactive) and 0.85 (inactive) and 0.888 (inactive)
same,fold change,[11]; [18],2.92 and 0.912 and 1.53
same,cell count,[11]; [19],10600 and 8860 and 9900
same,cell count,[11]; [20],11400 and 10400 and 11200
same,z-score,[7]; [15],0.757 (inactive) and -0.0978 (inactive)
same,z-score,[7]; [16],0.573 and 0.405
same,remaining NAD,[8],10 nM (inactive)
same,luciferase signal,[9],72 AU (inactive)
same,z-score,[12],0.5 (inactive) and 0.93 (inactive)
same,log fold change Tl+ flux,F380Y,-0.0272 (inactive)
same,log fold change Tl+ flux,F380Y/beta2Delta,-0.0244 (inactive)
same,log fold change Tl+ flux,[10],-0.00699 (inactive)
same,log fold change Tl+ flux,R275C,-0.096 (active)
same,log fold change Tl+ flux,R275C/beta1,0.0207 (inactive)
same,log fold change Tl+ flux,R275C/beta2Delta,-0.0292 (inactive)
CN=C(N)NCCC[C@H](N)C(=O)O,parasite load remaining,[1],97.7% (inactive)
same,viability,[1],72.8%
same,fluorescence ratio,[2],0.99 (inactive)
same,inhibition,[3],-3.56% (inactive)
same,inhibition,[4],-2.41% (inactive)
same,fluorescence ratio,[5],0.93 (inactive)
same,inhibition,[6],3.01% (inactive) and 12.6% (inactive)
same,mean signal,[13],269 (inactive)
same,red/green cell ratio (normalised),[14],1.23 (inactive)
same,normalised cell number,[14]; [21],0.78
same,normalised cell number,[14]; [22],0.95
same,fold change,[11]; [17],0.994 (inactive) and 0.867 (inactive)
same,fold change,[11]; [18],0.824 and 0.665
same,cell count,[11]; [19],9540 and 7760
same,cell count,[11]; [20],9600 and 8960
same,z-score,[12],0.22 (inactive)

# Source: PubChem BioAssay
